Screens from PubChem BioAssay.
NPR1 antag: Natriuretic polypeptide receptor (hNpr1) antagonism - Primary qHTS; Atrial natriuretic peptide receptor 1 (Homo sapiens), P16066; HEK293 hNpr1 GloSensor cGMP, ANP-stimulated luminescence; Potency, µM (series often up to 46.3 µM), actives largely listed as inhibitors; 76,000 compounds, 1.6% hits; AID 1347048, 2019; calls by dose curve; further: nearly all actives have a fitted effect of over 60% in size
Target sequence (P16066 whole entry, looked up): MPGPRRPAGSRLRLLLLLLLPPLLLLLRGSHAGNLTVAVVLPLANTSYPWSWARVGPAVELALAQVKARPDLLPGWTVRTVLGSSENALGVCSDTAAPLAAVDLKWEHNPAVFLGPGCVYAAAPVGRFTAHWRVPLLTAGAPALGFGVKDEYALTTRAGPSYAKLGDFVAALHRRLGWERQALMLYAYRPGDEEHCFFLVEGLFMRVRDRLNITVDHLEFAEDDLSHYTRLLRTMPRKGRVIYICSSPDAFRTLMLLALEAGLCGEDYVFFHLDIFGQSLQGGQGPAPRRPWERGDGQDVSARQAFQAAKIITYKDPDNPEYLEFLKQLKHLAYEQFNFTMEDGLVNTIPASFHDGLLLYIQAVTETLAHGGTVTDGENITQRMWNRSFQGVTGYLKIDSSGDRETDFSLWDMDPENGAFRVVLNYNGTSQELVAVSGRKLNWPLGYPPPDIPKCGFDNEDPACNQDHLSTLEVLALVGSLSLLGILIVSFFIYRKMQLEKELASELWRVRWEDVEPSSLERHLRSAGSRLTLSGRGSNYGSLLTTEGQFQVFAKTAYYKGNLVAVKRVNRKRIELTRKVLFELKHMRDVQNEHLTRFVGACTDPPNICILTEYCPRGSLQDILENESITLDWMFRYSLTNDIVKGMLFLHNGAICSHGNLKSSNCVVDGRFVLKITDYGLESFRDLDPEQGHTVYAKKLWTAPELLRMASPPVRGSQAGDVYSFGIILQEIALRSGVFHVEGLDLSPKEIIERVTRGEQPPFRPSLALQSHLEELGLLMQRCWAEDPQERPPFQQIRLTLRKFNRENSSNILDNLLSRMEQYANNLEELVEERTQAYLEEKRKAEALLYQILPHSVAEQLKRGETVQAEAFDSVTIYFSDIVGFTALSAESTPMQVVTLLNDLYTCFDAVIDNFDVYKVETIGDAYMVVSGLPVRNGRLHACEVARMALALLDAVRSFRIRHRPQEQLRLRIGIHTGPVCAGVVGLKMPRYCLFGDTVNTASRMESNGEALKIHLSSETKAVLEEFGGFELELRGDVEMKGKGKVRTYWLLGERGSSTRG
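HEK293 cells stably expressing human Npr1 and cGMP GloSensor pGS-40F, loaded 2 h with 2% GloSensor reagent, given compound 30 min at room temperature. Luminescence read before and 20 min after 0.1 nM hNppA.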
HEK cytotox: Cytotoxic Profiling in HEK 293 Cell Line of Diverse Libraries Using Quantitative High-Throughput Screening; HEK 293 viability, ATP luminescence (CellTiter-Glo), 48-72 h; Potency, µM (titrated, usually from 115 µM), actives largely listed as inhibitors; 94,000 compounds, 6.6% hits; AID 1345083, 2018; further: nearly all actives have a fitted effect of over 60% in size
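ATP-coupled CellTiter-Glo luminescence served as viability read-out, recorded 10 min after reagent addition at room temperature. HEK 293 cells, 250 cells/well, had been incubated with pintool-transferred compound for 48 or 72 hr at 37 degree Celsius.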
3T3 cytotox: Cytotoxic Profiling in NIH 3T3 Cell Line of Diverse Libraries Using Quantitative High-Throughput Screening; NIH 3T3 viability, CellTiter-Glo ATP luminescence, 48-72 h; Potency, µM (highest dose often 96.7 µM), most hits filed as inhibitors; 94,000 compounds, 4.3% hits; AID 1345082, 2018; further: nearly all actives have a fitted effect of over 55% in size
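NIH 3T3 cells at 400 cells/well received 23 nL of compound by pintool and were incubated 48 or 72 h at 37 °C. Viability was read as ATP-coupled CellTiter-Glo luminescence.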
FLuc inh: Firefly luciferase inhibition profiling of diverse chemical library using quantitative high-throughput screening; Potency, µM (top dose mostly 115 µM), usual class: inhibitors; Luciferin 4-monooxygenase (Photinus pyralis), P08659; purified P. pyralis luciferase, luminescence, biochemical; AID 1347043, 2019; 76,000 compounds, 2.5% hits; further: nearly all actives have a fitted effect of over 65% in size
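Cell-free enzyme assay, 10nM P. pyralis luciferase, luciferin and ATP each at 10uM. Inhibition profiled over a 6-point titration, read as luminescence.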
Each line names hits and unclear results; the compound was inactive in the other large screens. Most compounds without a hit are left out; they make up all but 11% or so of the library. Unless noted, the call rests on the fitted dose curve; in most records, active means well fitted curve in the direction sought with a large enough effect; inconclusive means small, poorly fitted or top-dose-only effect, or another doubt; inactive means no such curve, though single readings can be large; an effect the other way counts as inactive or inconclusive.

CN(Cc1ccc(F)cc1)Cc1ccccc1OCC(O)CN1CCCCC1 (centres undefined)	HEK cytotox inconclusive, 3T3 cytotox inconclusive
COc1ccc2nc3n(c2c1)[C@@H](CNS(=O)(=O)Cc1ccccc1)COC3	HEK cytotox inconclusive, 3T3 cytotox 89µM
O=C(c1ccsc1)N1CCCn2cc(-c3ccccc3)nc21	HEK cytotox inconclusive, FLuc inh 40µM
COc1ccc(S(=O)(=O)NC[C@@H]2C=C(C)[C@H](CC(=O)N(C)Cc3cccnc3)C[C@H]2C(C)C)cc1	HEK cytotox inconclusive, 3T3 cytotox 10µM
COc1cccc(-c2ccccc2NC(=O)C2CCN(Cc3ccc(F)cc3)CC2)c1	HEK cytotox 32µM, 3T3 cytotox 22µM
CCN1c2cc(C(=O)Nc3cccc(C(F)(F)F)c3)ccc2C(=O)N2CCCCCC21 (centres undefined)	HEK cytotox 13µM, 3T3 cytotox inconclusive
O=C1[C@H]2CN(Cc3ccc(F)c(F)c3)C[C@H]2C(=O)N1Cc1ccc2c(c1)OCO2	none
COC1CN(c2ccc(C)cc2)C12CCN(C(=O)CCc1nc3ccccc3s1)CC2 (centres undefined)	HEK cytotox inconclusive, 3T3 cytotox inconclusive
COc1ccc(CN(C(=O)c2ccco2)c2ccc(CC(=O)NCCc3ccccc3)cc2)cc1	HEK cytotox inconclusive, 3T3 cytotox inconclusive
Fc1cccc(-c2cnc([C@@H]3COCCN3Cc3ccccc3)[nH]2)c1	HEK cytotox inconclusive, 3T3 cytotox inconclusive
COc1ncccc1-c1cc2[nH]ccc2c(C(=O)NCc2c(C)cc(C)[nH]c2=O)n1	HEK cytotox inconclusive, 3T3 cytotox 50µM
Cc1ccccc1CNC[C@H]1Cn2cc(-c3ccccc3)nc2CO1	HEK cytotox 100µM, 3T3 cytotox inconclusive
CCNC(=O)N1CC(Oc2ccc(-c3nc(C)no3)cc2)C1	HEK cytotox inconclusive
COc1cncc(Nc2ncc(-c3cccnc3)c3c2OCC3)c1	HEK cytotox inconclusive, 3T3 cytotox inconclusive
CN(Cc1ccc(-c2ccccc2)cc1)Cc1ccsc1	none
CNC(=O)c1nc2cccnc2n(-c2ccc(N(C)C)cc2)c1=O	none (no result: NPR1 antag, FLuc inh)
CCOc1cc(=O)n2c(c1C(=O)Nc1cccc(Cl)c1)CCCC2	none
CC1(c2cccnc2)N(Cc2ccccc2)C(=O)OC12CCN(C(=O)c1cnccn1)CC2 (centres undefined)	3T3 cytotox 28µM
CCN1CC(C(=O)NCc2cccc(-c3ccccc3)c2)CCC1=O (centres undefined)	NPR1 antag inconclusive, HEK cytotox 35.5µM, 3T3 cytotox inconclusive
COc1cccc(Nc2ncc(-c3ccccc3OC)c3c2OCC3)c1	HEK cytotox inconclusive, 3T3 cytotox inconclusive
CCc1cccc(NC(=O)CN2C(=O)NC(c3ccc(C)cc3)C3=C2COC3=O)c1 (centres undefined)	HEK cytotox 28.2µM, 3T3 cytotox inconclusive
Cn1ncc2c(C(=O)Nc3cccc(Cl)c3)cc(C(C)(C)C)nc21	HEK cytotox 63µM, 3T3 cytotox inconclusive (no result: NPR1 antag, FLuc inh)
Cc1nc(CN2Cc3nc(-c4ccc5c(c4)OCO5)ccc3OCC2=O)cs1	HEK cytotox inconclusive, 3T3 cytotox inconclusive
CCNC(=O)N1CCOc2ccc(CCC(=O)Nc3ccc(F)cc3F)cc2C1	NPR1 antag inconclusive, HEK cytotox 40µM
Cc1ccc(-c2noc([C@@H]3C[C@@H](O)CN3Cc3nc4ccccc4n3C)n2)cc1F	none
Cc1ccc(OCc2nc(C3CN(C(=O)c4cc(C)nn4C)C3)no2)cc1	NPR1 antag inconclusive, HEK cytotox 44.7µM, FLuc inh 39.8µM
